Values joined by “and” are separate entries in the source; they are usually repeats but may differ in a detail not shown here. Equal values may be shown once. Results filed as inconclusive are left out. A structure can be active in one record and inactive in another. Active and inactive are the calls of the source. Unless noted, the call rests on the fitted dose curve.

The nature of assay [1]: qHTS assay to identify small molecule antagonists of the sonic hedgehog signaling (Shh) pathway (AID 1259369). Further: nearly all actives have a fitted effect of over 45% in size. Further: potency means the concentration at half of the fitted maximal effect. In outline:
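Stable Gli1-Luc reporter NIH/3T3 clone; quantitative HTS in stimulated mode with conditioned medium. Luminescence measured after 24hr compound treatment at 37 C.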

The target in assay [2] is Estrogen receptor beta (Homo sapiens) (UniProt Q92731). Put plainly: qHTS assay to identify small molecule agonists of the estrogen receptor beta (ER-beta) signaling pathway (AID 1259377; active means well fitted activation curve with a large enough effect in the signal ratio in the repeat runs, not every such curve was filed as active; the % refers to the signal ratio; further: potency means the concentration at half of the fitted maximal effect). The method, boiled down:
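In HEK293T cells bearing a UAS-beta-lactamase reporter under ER-beta control, DMSO-delivered compounds were incubated for 16 hr at 37C. Activity was detected as fluorescence 2 hours after LiveBLAzer B/G FRET substrate addition.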

Assay [3] has the same target. Put plainly: qHTS assay to identify small molecule antagonists of the estrogen receptor beta (ER-beta) signaling pathway (AID 1259378; active means well fitted inhibition curve with a large enough effect in the signal ratio in the repeat runs, not every such curve was filed as active; the % refers to the signal ratio; further: potency means the concentration at half of the fitted maximal effect). The method, boiled down: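 ER-beta-UAS-bla HEK293T (GripTite) cells in 2% charcoal-stripped FBS medium were preincubated 6 hr at 37C, dosed with compound, then stimulated with 1 nM E2 (final) for 16 hr; beta-lactamase reporter read by B/G FRET fluorescence after 2 hr substrate loading.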

Assay [4] in a line: qHTS assay to identify small molecule agonists of the androgen receptor (AR) signaling pathway in the presence of an antagonist - cell viability counter screen (AID 1259379; active means well fitted curve in the direction sought with a large enough effect in the repeat runs; an effect the other way counts as inactive or inconclusive; further: nearly all actives have a fitted effect of over 25% in size; further: potency means the concentration at half of the fitted maximal effect). The method, boiled down: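 Nilutamide-containing (3.0uM final) MDA-kb2 cultures, 3,000 cells/well, were treated with compounds across 15 concentrations. After 16 hr at 37C with no CO2, cell viability was determined by CellTiter-Fluor fluorescence in the luciferase assay wells.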

The nature of assay [5]: qHTS assay to identify small molecule agonists of the estrogen receptor beta (ER-beta) signaling pathway - cell viability counter screen (AID 1259380; active means well fitted curve in the direction sought with a large enough effect in the repeat runs; an effect the other way counts as inactive or inconclusive; further: nearly all actives have a fitted effect of over 30% in size; further: potency means the concentration at half of the fitted maximal effect). The method, boiled down:
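Steps: plate ER-beta-UAS-bla HEK293T cells, rest 6 hr; add compounds in DMSO; incubate 16 hr at 37C, 5% CO2; add FRET substrate 2 hr; add CellTiter-Glo, wait 30 min at room temperature; read luminescence.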

Assay [6] is described as follows: qHTS assay to identify small molecule agonists or antagonists of the thyroid stimulating hormone receptor (TSHR) signaling pathway - wild type cell line counter screen (AID 1259384). In outline:
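Wild-type HEK293 cells were plated 18 h at 37 C/5% CO2, pin-dosed with compound plus Ro20-1724 medium, held 30 min at room temperature, then given cAMP-d2 and anti-cAMP-cryptate; fluorescence was read after 1 h. Fifteen concentrations, triplicate.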

Assay [7] addresses Thyrotropin receptor (Homo sapiens) (UniProt P16473). Put plainly: qHTS assay to identify small molecule antagonists of the thyroid stimulating hormone receptor (TSHR) signaling pathway (AID 1259385). Further: nearly all actives have a fitted effect of over 20% in size. In outline: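 TSHR-HEK293 cells were plated and held 18 h at 37C/5% CO2, then given compound plus Ro20-1724 and stimulated with TSH at 1.5 ng/mL final. After 30 min at room temperature, cAMP was detected with cAMP-d2/anti-cAMP-cryptate (1 h) by fluorescence.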

In assay [8] the target is Estrogen receptor (Homo sapiens) (UniProt P03372). Put plainly: qHTS assay to identify small molecule agonists of the estrogen receptor alpha (ER-alpha) signaling pathway in the presence of an antagonist (AID 1259383). Further: nearly all actives have a fitted effect of over 15% in size. Further: potency means the concentration at half of the fitted maximal effect. On activation: top concentration of the series differs between compounds. In outline: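 Readout was ERE-driven luciferase luminescence in VM7Luc4E2 cells, which express full-length ER-alpha endogenously. Compounds were tested at 15 concentrations for 22hr alongside 10.0nM ICI-182,780 (final concentration).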
Sequence of Estrogen receptor (Homo sapiens) (P03372 whole entry, looked up): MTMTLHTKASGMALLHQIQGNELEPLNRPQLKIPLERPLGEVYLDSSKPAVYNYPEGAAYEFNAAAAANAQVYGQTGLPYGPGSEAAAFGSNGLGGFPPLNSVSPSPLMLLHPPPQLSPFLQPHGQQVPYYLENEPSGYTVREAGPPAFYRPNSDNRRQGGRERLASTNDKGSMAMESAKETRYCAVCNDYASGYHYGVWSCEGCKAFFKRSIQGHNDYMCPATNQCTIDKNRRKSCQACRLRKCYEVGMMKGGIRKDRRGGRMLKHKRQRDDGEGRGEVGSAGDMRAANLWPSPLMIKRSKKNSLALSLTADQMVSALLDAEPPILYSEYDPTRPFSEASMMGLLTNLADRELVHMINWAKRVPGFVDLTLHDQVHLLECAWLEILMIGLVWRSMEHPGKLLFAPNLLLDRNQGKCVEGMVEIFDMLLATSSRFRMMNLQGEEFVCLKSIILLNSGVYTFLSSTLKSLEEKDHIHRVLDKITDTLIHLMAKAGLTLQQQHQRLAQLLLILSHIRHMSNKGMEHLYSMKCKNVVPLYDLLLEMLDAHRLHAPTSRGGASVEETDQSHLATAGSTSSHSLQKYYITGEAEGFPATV

Assay [9] can be described thus: qHTS assay to identify small molecule antagonists of the estrogen receptor beta (ER-beta) signaling pathway - cell viability counter screen (AID 1259382; active means well fitted curve in the direction sought with a large enough effect in the repeat runs; an effect the other way counts as inactive or inconclusive; further: series mostly up to about 92 µM; nearly all actives have a fitted effect of over 55% in size). In outline:
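Viability is scored by CellTiter-Glo luminescence (30 min, room temperature) in ER-beta-UAS-bla HEK293T wells already read for reporter fluorescence. Compound exposure lasts 16 hr at 37C alongside 1nM 17-beta-estradiol in charcoal-stripped serum medium.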

The target of assay [10] is Androgen receptor (Homo sapiens) (UniProt P10275). Put plainly: qHTS assay to identify small molecule agonists of the androgen receptor (AR) signaling pathway in the presence of an antagonist (AID 1259381). Further: nearly all actives have a fitted effect of over 15% in size. In outline: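 Reporter-gene luminescence from MDA-kb2 cells exposed 16hr at 37C (0% CO2) to 15-point compound titrations with 3.0uM final nilutamide as AR antagonist.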
Sequence of Androgen receptor (Homo sapiens) (P10275 whole entry, looked up): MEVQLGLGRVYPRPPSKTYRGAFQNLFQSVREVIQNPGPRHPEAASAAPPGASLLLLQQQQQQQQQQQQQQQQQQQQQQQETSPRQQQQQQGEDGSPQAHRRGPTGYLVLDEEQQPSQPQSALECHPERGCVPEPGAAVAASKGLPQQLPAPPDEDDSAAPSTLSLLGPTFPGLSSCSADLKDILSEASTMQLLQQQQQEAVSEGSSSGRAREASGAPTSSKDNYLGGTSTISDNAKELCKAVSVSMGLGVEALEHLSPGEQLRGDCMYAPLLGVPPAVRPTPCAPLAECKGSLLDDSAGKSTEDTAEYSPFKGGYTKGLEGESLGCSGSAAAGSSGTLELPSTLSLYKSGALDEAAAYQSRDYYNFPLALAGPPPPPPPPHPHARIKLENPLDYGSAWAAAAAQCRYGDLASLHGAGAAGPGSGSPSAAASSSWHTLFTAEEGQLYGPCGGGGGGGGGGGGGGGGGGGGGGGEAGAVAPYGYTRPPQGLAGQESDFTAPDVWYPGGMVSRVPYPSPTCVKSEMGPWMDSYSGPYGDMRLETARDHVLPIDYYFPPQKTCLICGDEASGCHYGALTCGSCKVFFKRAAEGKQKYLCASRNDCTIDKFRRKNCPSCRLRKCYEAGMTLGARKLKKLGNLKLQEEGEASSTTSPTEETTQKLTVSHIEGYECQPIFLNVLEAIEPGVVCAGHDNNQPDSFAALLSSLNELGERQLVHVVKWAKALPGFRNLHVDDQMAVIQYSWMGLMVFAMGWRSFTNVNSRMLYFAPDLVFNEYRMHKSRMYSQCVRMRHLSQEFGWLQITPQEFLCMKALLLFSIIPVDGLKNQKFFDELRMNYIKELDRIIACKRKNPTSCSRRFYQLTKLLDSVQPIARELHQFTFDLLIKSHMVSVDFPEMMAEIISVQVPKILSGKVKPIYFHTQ

Sequence of Estrogen receptor beta (Homo sapiens) (Q92731 whole entry, looked up): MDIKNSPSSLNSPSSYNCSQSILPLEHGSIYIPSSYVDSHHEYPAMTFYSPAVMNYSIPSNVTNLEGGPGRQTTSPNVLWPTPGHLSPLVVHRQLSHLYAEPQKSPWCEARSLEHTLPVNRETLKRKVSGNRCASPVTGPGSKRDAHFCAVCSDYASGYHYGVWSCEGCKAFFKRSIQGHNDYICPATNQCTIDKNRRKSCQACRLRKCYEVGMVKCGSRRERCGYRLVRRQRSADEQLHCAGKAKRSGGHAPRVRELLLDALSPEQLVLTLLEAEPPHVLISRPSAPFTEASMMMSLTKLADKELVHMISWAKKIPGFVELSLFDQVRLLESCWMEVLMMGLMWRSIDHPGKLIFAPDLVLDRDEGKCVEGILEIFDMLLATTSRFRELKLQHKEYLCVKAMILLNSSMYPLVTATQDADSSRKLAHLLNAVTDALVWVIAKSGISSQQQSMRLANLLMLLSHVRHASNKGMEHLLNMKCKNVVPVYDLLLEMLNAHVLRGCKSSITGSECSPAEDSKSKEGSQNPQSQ
Sequence of Thyrotropin receptor (Homo sapiens) (P16473 whole entry, looked up): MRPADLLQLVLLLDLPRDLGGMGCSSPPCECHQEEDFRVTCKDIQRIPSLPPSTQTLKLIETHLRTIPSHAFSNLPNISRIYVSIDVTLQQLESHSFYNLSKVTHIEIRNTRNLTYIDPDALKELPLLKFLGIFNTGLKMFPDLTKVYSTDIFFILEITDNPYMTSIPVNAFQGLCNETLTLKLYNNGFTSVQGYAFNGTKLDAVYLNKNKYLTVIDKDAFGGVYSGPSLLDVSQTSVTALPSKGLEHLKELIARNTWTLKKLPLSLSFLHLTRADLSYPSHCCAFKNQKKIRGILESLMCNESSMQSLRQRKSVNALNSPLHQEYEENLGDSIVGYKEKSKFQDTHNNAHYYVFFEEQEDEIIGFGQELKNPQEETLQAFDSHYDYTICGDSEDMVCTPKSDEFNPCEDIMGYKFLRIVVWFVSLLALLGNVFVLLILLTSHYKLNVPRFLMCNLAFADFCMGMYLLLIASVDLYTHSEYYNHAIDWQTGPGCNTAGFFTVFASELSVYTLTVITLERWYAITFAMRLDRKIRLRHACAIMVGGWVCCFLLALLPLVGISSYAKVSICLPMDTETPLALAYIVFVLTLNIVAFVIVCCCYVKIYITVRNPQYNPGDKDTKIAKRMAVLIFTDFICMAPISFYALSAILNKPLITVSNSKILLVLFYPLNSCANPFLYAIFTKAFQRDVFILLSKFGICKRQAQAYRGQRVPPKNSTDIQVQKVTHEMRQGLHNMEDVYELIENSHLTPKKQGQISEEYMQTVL

Regarding `Oc1ccccc1O`, the Potency in [1] is 874 nM (active) and inactive; in assay [2] it was 22 µM (active) and 24.3 µM (active). The Potency entry in assay [3], in assay [4], in [5] and in [7] was “inactive” throughout. Further, the result in assay [6] was inactive.

Turning to `C=C(C)c1cccc(C(=C)C)c1`, the Potency entry in [1], in [2], in assay [3], in assay [4], in assay [5] and in [8] was “inactive” throughout. In addition, the Potency entry in assay [7] was “inactive”. Moreover, in [6], the compound was classed as inactive.

Regarding `CC(CCc1ccccc1)NCC(O)c1ccc(O)c(C(N)=O)c1` (stereo not given), in assay [1], the Potency is 30.6 µM (active). In addition, the Potency result in [2], in [3], in assay [4] and in assay [8] was “inactive” in each case.

For `C#C[C@]1(O)CC[C@H]2[C@@H]3[C@H](C)CC4=C(CCC(=O)C4)[C@H]3CC[C@@]21C`, the values for the Potency in [1], in assay [2] and in [8] were 29.8 µM (active), 188 nM (active) and 84.1 nM (active), respectively. Further, the Potency entry in assay [3], in [4], in assay [5] and in assay [9] was “inactive” throughout.

For `CCC(=O)OC(=O)CC`, the Potency entry in assay [1], in [2], in assay [3], in assay [4], in [8] and in assay [7] was “inactive” each time. Moreover, the call in [6] was inactive.

As to `CCCC(=O)OCCc1ccccc1`, the Potency entry in assay [1], in [2], in [3], in [4], in [9] and in [7] was “inactive” in each case. The outcome in [6] was inactive.

As to `Sc1nc2ccccc2s1`, in assay [1], the Potency is 54.5 µM (active). Further, the Potency entry in assay [2], in assay [3], in assay [4], in [5], in assay [9] and in [7] was “inactive” each time.

Regarding `OC12N=C(c3ccccc3)SC1Cc1cc(Cl)ccc12` (stereo not given), the Potency entry in assay [1], in assay [2], in assay [4] and in [9] was “inactive” each time. Also, the Potency in [3] is 61.1 µM (active); in [8], 1930 nM (active).

As to `O=C(O)c1ccc2cc(C(=O)O)ccc2c1`, the Potency entry in [1], in [2], in assay [3], in [4], in [5] and in assay [9] was “inactive” each time. In addition, the Potency result in [8] is “inactive”. Moreover, the compound was classed as inactive in assay [6].

For the compound `[Cu+]`, the Potency entry in [1], in assay [2], in [3], in [4], in assay [5] and in [9] was “inactive” each time. Moreover, the Potency entry in assay [8] is “inactive”. Moreover, the compound was classed as inactive in assay [6].

In the case of `CC(C)(C)C1CCC(=O)CC1`, the Potency in assay [1] was 30.6 µM (active). Further, the Potency entry in assay [2], in assay [3], in assay [4], in [5], in assay [9] and in assay [8] was “inactive” throughout. Further, the Potency entry in assay [7] is “inactive”. Besides, the compound was classed as inactive in [6].

For `OC[C@@H](O)[C@@H](O)CO`, the Potency entry in assay [1], in assay [2], in [3], in [4], in assay [5] and in assay [9] was “inactive” each time. Also, the Potency entry in [8] and in assay [7] was “inactive” in each case. Further, in [6], the outcome was inactive.

`CC(C)OC(=O)C(O)(CC(=O)O)CC(=O)O`: the Potency result in [1], in assay [2], in [3], in assay [5], in assay [9] and in [8] was “inactive” throughout. Moreover, in assay [7], the Potency result was “inactive”. The result in assay [10] and in assay [6] was inactive.

Turning to `CCc1ccc(Br)cc1`, the Potency result in [1], in assay [2], in assay [3], in assay [4], in [5] and in assay [9] was “inactive” in each case. Moreover, in [7], the Potency result was “inactive”. Further, the compound was called inactive in [6].

As for `FC(F)(F)c1cccc(Cl)c1`, the Potency result in assay [1], in assay [2], in assay [3], in assay [4], in assay [5] and in [9] was “inactive” in each case. Also, the Potency entry in assay [8] and in assay [7] was “inactive” throughout. Further, the result in assay [10] and in assay [6] was inactive.

Regarding `CCCNCCC`, the Potency result in assay [1], in [2], in assay [4], in assay [9] and in assay [7] was “inactive” each time. In assay [6], the outcome was inactive.

Consider `O=C1C(c2[nH]c3ccc(S(=O)(=O)O)cc3c2O)=Nc2ccc(S(=O)(=O)O)cc21`, for which the Potency result in assay [1], in assay [2], in assay [3], in assay [5] and in [9] was “inactive” each time.

As to `Cc1nc(-c2ccc(Cl)cc2)oc1COC(C)(C)C(=O)O`, the Potency entry in assay [1], in assay [2], in assay [3], in [9] and in assay [7] was “inactive” throughout. Besides, in assay [6], the call was inactive.

For `O=C(O)c1cc(O)c2ccccc2c1O`, the Potency was 1.72 µM (active) in [1], 54.5 µM (active) in [4] and 30.6 µM (active) in assay [5]. The Potency entry in [2] and in assay [8] was “inactive” throughout. In addition, in assay [6], the compound was called inactive.

As to `Oc1cc(Cl)cc(Cl)c1Cl`, the Potency in assay [1] and in assay [5] was 31.4 µM (active) in each case. In addition, the Potency entry in [2], in assay [9], in assay [8] and in [7] was “inactive” throughout. The outcome in [6] was inactive.

For `O=C(O)c1cc(=O)c2ccccc2o1`, the Potency entry in assay [1], in [2], in [3], in assay [5], in assay [9] and in assay [7] was “inactive” each time. Moreover, the compound was called inactive in assay [6].

In the case of `Fc1ccc(C(c2ccc(F)cc2)N2CCNCC2)cc1`, the Potency in [1] was 2.98 µM (active). Also, the Potency result in assay [2], in assay [3], in assay [9] and in assay [7] was “inactive” each time. Also, the result in [10] and in assay [6] was inactive.

On to `CN(C)Cc1ccccc1O`, for which the Potency entry in assay [1], in assay [3], in assay [4], in assay [5], in assay [9] and in assay [8] was “inactive” throughout. Moreover, in assay [7], the Potency result was “inactive”. Besides, the result in assay [10] and in assay [6] was inactive.

Regarding `CCCCCC/C=C\CCCCCCCC(=O)O`, the Potency entry in [1], in assay [2], in assay [3], in assay [5], in [8] and in assay [7] was “inactive” each time. The compound was called inactive in assay [6].

For the compound `O=C1CCc2cc(OCCCCc3nnnn3C3CCCCC3)ccc2N1`, the Potency in [1] was 10.6 µM (active). In addition, the Potency result in assay [2], in assay [4], in [5], in assay [9] and in [7] was “inactive” throughout. Besides, the compound was classed as inactive in assay [6].

Regarding `COC(=O)c1ccccc1OC`, the Potency result in [1], in assay [3], in [4], in assay [5], in assay [9] and in assay [8] was “inactive” in each case. Moreover, the Potency entry in assay [7] is “inactive”. In addition, the compound was classed as inactive in [6].

Values taken from PubChem BioAssay (Tox21).
